Screening results: PubChem BioAssay, The Scripps Research Institute Molecular Screening Center
Most compounds without a hit are left out; they make up all but 4.1% or so of the library.
hgDAF-12 ag – hgDAF-12 agonism, primary luciferase screen. HEK293 GAL4-hgDAF12 UAS-luciferase reporter, agonist luminescence; normalized to butyrate control. activation, % at 6.8 µM. 370,000 tested, 1.8% active;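 active = activation above a cutoff set at the mean of all screened compounds plus 3 SD, cut at about 10% in these data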;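 note: 0% = DMSO wells and 100% = sodium butyrate wells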
DAX1 inh-1 – inhibits human nuclear receptor DAX1; P51843; HEK293 Gal4-DAX1 luciferase reporter, luminescence; inhibition, % at 6.75 µM; 340,000 tested, 0.99% active; AID 504766;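 active = inhibition above the mean over all tested compounds plus 3 SD, cut at about 4.2% in these data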;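 note: 0% = DAX1-transfected cells with DMSO and 100% = empty-vector control cells with DMSO; inhibition shows as a rise in luminescence from relieved DAX1 repression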
Target sequence (P51843 207-470 limits assumed): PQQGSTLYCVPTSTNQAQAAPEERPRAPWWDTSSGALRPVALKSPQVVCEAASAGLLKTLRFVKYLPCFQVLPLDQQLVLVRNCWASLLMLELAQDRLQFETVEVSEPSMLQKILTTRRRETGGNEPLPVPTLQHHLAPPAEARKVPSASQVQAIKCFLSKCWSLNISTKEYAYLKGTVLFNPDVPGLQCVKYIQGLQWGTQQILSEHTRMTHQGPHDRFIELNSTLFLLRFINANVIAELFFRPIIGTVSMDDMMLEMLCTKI
hcDAF12 agonist – H. contortus DAF-12 activation, primary screen; HEK293 hcDAF-12 lit1-tk-luc reporter, luminescence; 0% DMSO, 100% Δ7-dafachronic acid; activation, % at 6.8 µM; 370,000 tested, 1.4% active;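 active = activation above the mean of all tested compounds plus 3 SD, cut at about 5.5% in these data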;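 note: 100% = response to 3 µM Δ7-dafachronic acid high control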
ssDAF12 agonist – activators of S. stercoralis DAF-12 nuclear receptor; HEK293 ssDAF-12/GRIP1 lit1-tk-luc reporter, luminescence; % of 3 µM dafachronic acid response; activation, % at 6.8 µM; 370,000 tested, 1% active;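 active = activation above the mean over all tested compounds plus 3 SD, cut at about 0.9% in these data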;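 note: 0% = DMSO-only wells and 100% = 3 µM delta7-dafachronic acid wells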
DAX1 inh-2 – blocks DAX1 repression of SF-1 activated StAR promoter | inhibition, % at 6.8 µM | HEK293T StAR-luciferase reporter, SF-1/DAX-1 repression relief | 370,000 tested, 1.1% active;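 active = inhibition above the mean over all tested compounds plus 3 SD, cut at about 3.6% in these data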;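 note: 0% = DAX-1 cells with DMSO and 100% = cells lacking DAX-1 with DMSO; higher inhibition means more luminescence from relief of DAX-1 repression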
Active calls of the source: *; . = not tested or not shown.

SMILES	hgDAF-12 ag	DAX1 inh-1	hcDAF12 agonist	ssDAF12 agonist	DAX1 inh-2
Cc1ccc(/C(O)=C2\C(=O)C(=O)N(CCN(C)C)C2c2ccccc2F)cc1 (centres undefined)	-1	4.6*	-1	-1	-1
O=C(Nc1nc2cc3c(cc2s1)OCO3)c1cccc(N2C(=O)CCC2=O)c1	3	4	-1	-1	1
CCOC(=O)C1CCCCN1C(=O)c1oc2c(Cl)cc(C)cc2c1C (centres undefined)	3	-1	-1	-1	-1
O=C(Nc1ccccc1F)Nc1cccc2ccc(O)cc12	0	0	6.2*	0	0
C[C@H]1[C@@H](OC(=O)NC2CCCCC2)CC[C@@]23CCCN2C(=O)CCC[C@@H]13	-2	.	0	-2	.
Cc1cccc(C)c1NC(=O)COn1nnc2ccc(C(F)(F)F)cc21	-3	0	-1	-1	0
COc1cc(OC)cc(C(=O)N2CCCc3ccccc32)c1	0	1	0	-1	0
O=C(Nc1cccc2c(=O)[nH][nH]c(=O)c12)c1ccc([N+](=O)[O-])cc1	3	.	3	0	3
O=C1N=C(N2CCOCC2)SC1=C1CCCCC1	4	6.8*	-1	-1	0
COc1ccc(C(=O)OCC(=O)c2c[nH]c3ccccc23)c(OC)c1	7	0	5	1.7*	-2
O=C(CCCCl)N1CCc2[nH]c3ccccc3c2C1	-1	0	5.6*	1	2
O=C(NCCCN1CCOCC1)c1c(-c2ccccc2)oc2c1C(OCCCCCO)CCC2 (centres undefined)	1	.	0	0	0
Cc1cc(NC(=O)C(=O)NCc2cccc(Cl)c2)no1	2	5.5*	-2	-1	0
CCCN(CC(=O)Nc1ccc(NC(C)=O)cc1)CC(=O)Nc1ccc(F)c(F)c1F	-1	4.6*	-3	-1	-1
COc1ccccc1CC(=O)NNS(=O)(=O)c1ccc([N+](=O)[O-])cc1	-2	6.1*	-1	-1	-1
Cc1ccc2nc3c(cc(C(=O)NCc4ccccc4)c(=N)n3CCCn3ccnc3)c(=O)n2c1	0	0	-1	-1	0
CCOc1ccc(CCN2C(=S)N([C@@H](CC(C)C)CN3CCCC3CN3C(=S)NC[C@@H]3CC(C)C)C[C@@H]2CC(C)C)cc1 (some centres undefined)	0	1	0	-1	4.4*
CSC(=S)N/N=C/c1ccc(N(C)C)cc1	1	-1	2	-1	1
Cc1c(C(=O)O)cc(C(C)(C)C)n1CCSCCO	1	6.8*	-1	-1	0
CCOc1cc(/C=N/NC(=O)c2cccs2)cc([N+](=O)[O-])c1O	12*	1	2	0	2
CCN(CC(=O)Nc1ccc2c(c1)OCCO2)C(=O)/C=C/c1cc(Br)ccc1OC	0	2	-1	-1	0
CC1CCCCN1C(=O)c1cc(-c2ccc3c(c2)OCO3)on1 (centres undefined)	11*	3	5	0	2
COCCN1C(=O)COc2ccccc2C1C(=O)NC(C)(C)C (centres undefined)	2	.	0	-1	0
COc1ccc(C(=O)C(=NNc2ccccc2)c2ccc(OC)cc2)cc1	-3	-2	-1	-1	-4
CCN1C(=O)CC(c2ccc(OC(C)C)cc2)C1=O (centres undefined)	0	4.5*	0	-1	0
SMILES	hgDAF-12 ag	DAX1 inh-1	hcDAF12 agonist	ssDAF12 agonist	DAX1 inh-2
O=C(c1cc(C2CC2)on1)N(C1CCCCC1)C1CCCCC1	-2	.	-3	-1	-2
COc1ccc(-n2c(SCC(=O)Nc3ccc(S(=O)(=O)Nc4nccs4)cc3)nnc2-c2cccs2)cc1	-2	.	-2	-1	0
O=C(CSc1cc(Cl)ccc1Cl)NC1CCCC1	1	5.4*	-1	0	0
Cc1ccc(SCc2ccc(C(=O)NCc3ccncc3)cc2)cc1	-3	-2	-5	-2	-3
CCCCCCCC(=O)O	0	4.7*	0	-1	0
CC(C)=CCC/C(C)=C/CNCC(=O)N1c2ccccc2[C@]2(C)C[C@@H]3C(=O)N(C/C=C(\C)CCC=C(C)C)CC(=O)N3[C@H]12	-1	.	0	0	1
Cc1ccc(CNC(=O)c2ccc[nH]2)cc1	2	5.6*	-2	-1	1
Cc1ccc(-c2cc(N)n(-c3ccccc3)n2)cc1	11*	1	3	0	2
COc1ccccc1-c1cccc([C@@H]2C[C@H]3[C@H](CON3C)CN2C)c1	-2	0	-1	0	3.8*
Cn1c(/C(C#N)=C(\O)c2ccc([N+](=O)[O-])cc2)nc2ccccc21	0	0	5	0	0
CC1(C)Cc2c(sc(NC(=O)Nc3ccccc3)c2C(N)=O)CO1	11*	5.1*	3	0	1
N/C(=N\OC(=O)/C=C/c1ccccc1)c1ccncc1	7	3	1	-1	1
COc1ccc(NC(=O)CSCC(=O)Nc2sccc2C#N)cc1	1	-1	1	1.0*	0
CCC[C@H]1CN(c2ccccc2)C(=O)[C@@H]1CC(=O)Nc1ccc(Br)cc1	4	7.8*	1	0	1
CSc1nnc(SCC(=O)NC(=O)c2ccccc2)s1	2	2	1	-1	4.1*
COc1ccc(CN2C[C@@]3(O)CC[C@@H](O)[C@@H](OC)[C@@H]3[C@@](C)(O)[C@@H]2CC=C(C)C)cc1	4	.	-1	-1	1
O=S(=O)(Nc1cccc(-c2ccc(N3CCCCCC3)nn2)c1)c1ccccc1Cl	3	0	-2	-1	1
CCCCNc1cnn(-c2ccccc2)c(=O)c1Cl	2	3	3	-1	1
COC(=O)[C@]12C[C@H](CC(=O)NCc3cccc(C(F)(F)F)c3)C(=O)N(Cc3cccc4ccccc34)C1=C[C@H](C(C)C)O[C@@H]2C1CC1	1	.	0	-1	0
COc1cc(C)c(C(=O)Oc2cc(C)c(C(=O)O)c(O)c2C)c(OC)c1C	3	4.3*	0	-1	-2
CN(C)C(=O)N1CCN(c2nc(-c3ccccc3)cs2)CC1	10	4.6*	0	-1	1
COCc1cc(=O)[nH]c(-c2csc(C)n2)n1	1	2	0	-1	0
CCN(CCOC(=O)Nc1ccc(Cl)cc1)C(=O)Nc1ccc(Cl)cc1	4	.	0	-1	1
C/C(=N/NC(=O)c1sc(NS(=O)(=O)c2ccccc2)nc1C)c1ccccc1	0	5.6*	-1	-1	0
COc1cc2ccccc2cc1C(=O)Nc1ccc(O)cc1	7	4.4*	4	1.4*	2
C[C@@H]1COc2cccc(F)c2S(=O)(=O)N1C	2	.	-2	-1	1
COc1ccc(CCNC(=O)CN(c2ccc(OC)cc2)S(C)(=O)=O)cc1	-1	6.4*	0	-1	0
